Shn3 3UTR inh: reduces Shn3 3'UTR luciferase signal in osteoblasts | Clone20 osteoblast Shn3 3'UTR firefly luciferase, 24 h | inhibition, % at 12.5 µM | 360,000 compounds, 0.52% hits;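 active = mean inhibition of at least 75% with every replicate also reaching 75%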;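 note: 0% = median of neutral control wells and 100% = pilot-screen positive control compound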
MITF TRPM1 inh: reduces MITF-dependent TRPM1 promoter luciferase signal; inhibition, % at 12.5 µM; 330,000 compounds, 0.83% hits; SK-MEL-5 TRPM1 promoter luciferase, 24 h;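 active = mean inhibition across replicates of 60% or more, whatever share of single replicates reaches that level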
Peg3 promoter: reduces Peg3 promoter-driven luciferase expression in HeLa; HeLa PEG-Prom luciferase reporter, luminescence, overnight; 360,000 compounds, 1.7% hits; inhibition, % at 20 µM;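 active = inhibition of at least 50% at 20 µM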
TWEAK-Fn14 inh: blocks TWEAK-Fn14 interaction in a reporter cell assay; TWEAK-stimulated Fn14 reporter cells, luciferase luminescence, 8 h; inhibition, % at 10 µM; 360,000 compounds, 2% hits; in the data active = inhibition above about 50%
EBV LMP1 NFkB: inhibitors of Epstein-Barr LMP1-induced NF-kappaB reporter | LMP1-induced NF-kappaB luciferase reporter cells, luminescence | inhibition, % at 12.5 µM | 350,000 compounds, 0.69% hits; in the data active = inhibition above about 41%;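 note: 0% = neutral control wells and 100% = reference inhibitor control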
TROY NFkB inh: TROY signaling inhibition; Q293 LMP1-TROYcd NF-kB luciferase reporter, 4 h; inhibition, % at 10 µM; 360,000 compounds, 0.98% hits;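 active = compounds whose plate-normalised and pattern-corrected inhibition of the luciferase reporter signal at the single screening dose is 50% or more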
* marks the source's active call; other numbers are inactive results; ? = inconclusive; nt = not tested or not shown; ! = not active in a repeat. This is a sample that favours compounds with a hit; in the whole collection about 4.1% have one here.

SMILES	Shn3 3UTR inh	MITF TRPM1 inh	Peg3 promoter	TWEAK-Fn14 inh	EBV LMP1 NFkB	TROY NFkB inh
CC(=O)c1ccc(NC(=O)Nc2ccc3c(c2)N(C)C(=O)CS3)cc1	-15	-16	-14	72*	3	32
O=C(/C=C/Sc1ccc(C(F)(F)F)cn1)c1ccccc1	31	41	96*	60*	-7	22
O=C1C(Cl)=C(NC(=O)c2ccccc2)C(=O)C(Cl)=C1NC(=O)c1ccccc1	16	48	103*	24	-1	10
COc1cc(OC)cc(C2=Cc3ccc(OC)cc3C(CC(C)=O)N2c2ccc(C#CC3(O)CCCCC3)cc2)c1 (centres undefined)	nt	nt	nt	47	nt	2
COc1ccc2cc(-c3ccsc3)ncc2c1	-23	62*	-303	12	-17	-55
CC1CCC(C(C)C)C(OC(=O)Cn2c(-c3ccc(Cl)cc3)[n+](C)c3ccccc32)C1 (centres undefined)	68	90*	76*	59*	10	19
NC(Cc1ccccc1)c1csc(NC(=O)Nc2ccccc2Oc2ccccc2)n1 (centres undefined)	?	nt	104*	24	nt	12
Cn1cc(CN2CCCC(C(=O)Nc3cccc(-n4cccn4)c3)C2)cn1 (centres undefined)	-6	4	15	18	-5	-13
CN1CCN(C(=O)c2cnn(-c3ccccc3)c2NC(=O)c2ccccc2Br)CC1	14	4	4	23	-6	0
COc1ccc(NC(=O)CSc2nnc3n2CCCCC3)cc1S(=O)(=O)N1CCOCC1	-7	13	6	-1	-3	-6
O=C(O)c1ccc(N/N=C/c2cc3c(cc2[N+](=O)[O-])OCO3)cc1	-24	23	13	34	8	-7
CN(C1CCCC1)C1CCN(C(=S)Nc2cc(F)cc(F)c2)CC1	71	-6	-8	-17	3	-4
CCOCc1c(C(=O)NC2=Nc3ccccc3NC(CC)=C2C(=O)OCC)oc2ccccc12	39	1	66*	23	10	17
CCC(c1ccc(O)cc1)C(CC)c1ccc(O)cc1 (centres undefined)	8	12	33	4	-6	52*
COc1ccc(/C(N)=N/OC(=O)c2ccco2)cc1	18	18	-114	64*	19	56*
O=C(NCc1ccc2c(c1)OCO2)c1nc(S(=O)(=O)Cc2ccccc2F)ncc1Cl	95*	91*	106*	79*	11	76*
O=C(Nc1cccc(-c2csc(Nc3cccc(C(F)(F)F)c3)n2)c1)c1ccccc1	5	9	37	43	-26	-3
O=C(C=Cc1ccccc1O)c1ccccc1O	-54	25	19	62*	-14	8
CC(C)N(CCO)C(=O)CCc1nnc(Cc2cccc(C(F)(F)F)c2)o1	-18	-4	-13	-2	2	-3
CCOc1ccccc1NC(=O)/C(C#N)=C/c1c(C)nn(-c2ccc(F)cc2)c1Cl	-4	-5	24	-40	3	5
N=C1SCC(=O)N1c1ncc(Cc2ccccc2Cl)s1	-12	-5	25	100*	-17	48
CN(C)Cc1c(C(=O)N/N=C/c2cccc(OCc3ccc(F)cc3)c2)nnn1-c1nonc1N	-14	3	-18	29	2	14
Nc1nc2c(ncn2[C@@H]2O[C@H](CNCc3ccc4ncccc4c3)[C@@H](O)[C@H]2O)c(=O)[nH]1	2	nt	3	-8	nt	-7
CCCCCCCC[n+]1cccc2c3ccccc3ccc21	80	86*	54*	83*	33	54*
COc1ccc(CN2CCN(CCC(C)C)C(CCO)C2)cc1Cn1cncn1 (centres undefined)	-50	2	17	15	-3	2
SMILES	Shn3 3UTR inh	MITF TRPM1 inh	Peg3 promoter	TWEAK-Fn14 inh	EBV LMP1 NFkB	TROY NFkB inh
CCN1CCN(Cc2ccc(NC(=O)c3cc(NC(=O)c4cncc(-c5cccs5)c4)cc(OC)c3)cc2C(F)(F)F)CC1	98*	nt	31	-64	-7	8
C=C1[C@@H](O)[C@H](Cc2ccccc2)N(Cc2ccccc2Br)S1(=O)=O	12	5	97*	67*	-12	24
O=C(Nc1ccccc1Br)c1ccc(N2CCCC2=O)cc1	-79	-84	-323	-12	-16	-18
CC1CCC(C(C)C)C(OC(=O)C[n+]2cccc(C(N)=O)c2)C1 (centres undefined)	5	-4	0	-16	-8	3
COc1ccc(CC2C(=O)NC(C)C(=O)N(C)C3Cc4ccc(cc4)Oc4cc(ccc4O)CC(C(=O)NC(C)C(=O)NC(C)C(=O)N2C)N(C)C3=O)cc1 (centres undefined)	95*	98*	97*	101*	82*	84*
CCC(C)NC(=O)CCn1c(=O)c2cccn2c2ccc(F)cc21 (centres undefined)	16	-1	-1	4	-1	0
CCO[C@H]1OC(C(N)=O)=C[C@@H](C(C)(C)C)[C@@H]1CCCO	-1	6	0	54*	1	-19
CC(C)(C)c1ccc(Oc2ccc(NC(=O)C3CC=CCC3C(=O)O)cc2)cc1 (centres undefined)	0	27	9	28	2	76*
COc1cccc(/C=N\NC(=O)c2ccc(C)nc2)c1	-29	0	1	-7	86*	-19
COc1ccc(CNc2ncnc3c2[nH]c2cc(OC)c(OC)cc23)cc1	0	-9	-25	-15	6	-17
CCOC(=O)c1cnc(-n2nc(C)cc2C)nc1Nc1ccc(C)cc1	28	1	16	4	22	4
COc1ccc(C2C3(C#N)C(N)=NC(OC)(OC)C23C#N)cc1 (centres undefined)	4	18	17	12	-1	-1
CC(C)(C)NC(=O)C(c1ccc(-c2ccccc2)cc1)N(C[C@H]1CC[C@@H]([C@@H]2CC[C@H](CO)O2)O1)C(=O)c1cccc(Cl)c1 (some centres undefined)	-4	-1	23	13	10	8
O=c1c(Cl)c(Cl)cnn1Cc1nnc(-c2ccc(Cl)cc2)o1	65	87*	107*	86*	-82	52*
COc1ccc(-c2cn(Cc3ccc(C(N)=O)cc3)c(CCN)n2)cc1	-31	-8	-32	-25	4	-22
N#Cc1cccc2c1-c1ccccc1/C2=N/NC(N)=O	21	3	52*	-21	-15	-24
Cc1cc2ncc(-c3ccccc3)nc2cc1C	-45	-31	-255	40	-12	-19
CCN(CC)CCN1CCN(c2cnc(C)cn2)CC1	-10	nt	6	-8	nt	5
CCC[C@@H](CN[C@@H](CNC)C(C)C)NCCCCc1ccccc1	55	90*	59*	-4	-2	-14
CN(C)C(=O)NC1c2ccccc2-c2ccccc21	-10	13	1	0	-1	-18
CC(=O)Nc1oc(-c2cccc3ccccc23)nc1C#N	-6	-23	-49	-22	-5	-5
CSc1ccccc1C(=O)OCC(=O)NC1CCS(=O)(=O)C1 (centres undefined)	-7	2	3	-10	-7	-7
O=C(C=P(c1ccccc1)(c1ccccc1)c1ccccc1)c1ccccc1-c1ccccc1C(=O)C=P(c1ccccc1)(c1ccccc1)c1ccccc1	73	82*	99*	47	38	31
Cc1ccc(C(=O)n2nc(-c3cccnc3)nc2N)cc1	-13	3	2	22	6	64*

Source: PubChem BioAssay
